High-throughput results from PubChem BioAssay.
Autophagy mod = autophagy modulators in MEF cells, primary screen, imaging, high-content, MEF GFP-LC3 | MEF GFP-LC3 puncta imaging; test concentration mostly 10 µM | 0.98% of 190,000 active | calls only at 10 µM (by protocol);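 active = percentage of spot-positive cells more than 3 SD above its plate mean, without a fluorescence outlier flag or 80% toxicity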;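 also: spot-positive cell cutoff set from DMSO-treated cells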
Ins promoter up = insulin promoter activators in MIN6 cells, imaging, high-content screening, mouse beta cells; MIN6 insulin promoter-GFP reporter; hits give high values; 0.3% of 190,000 active; z-score at 5 µM;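 active = z-score above 3 at 5 µM with at least 500 cells counted in the well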
WT yeast gro inh = growth inhibition of WT strain, primary screen, mitochondrial fusion inhibitor project, WT and mutant strains, chemical genetic; inhibition, % at 10 µM; AID 1362, 2008; 2.1% of 190,000 active; mitochondrial fusion phenotypic screen; in the data active = inhibition above about 58%; tested in S. cerevisiae
Insulin prom inh = inhibitors of insulin promoter-driven GFP, primary screen, imaging, TRM-6 cells (human fetal islet line), eGFP reporter, cell count. reporter expression induced with tamoxifen. inhibition, % at 2 µM. 0.9% of 130,000 active. AID 1273, 2008;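 active = inhibition above the mean plus 3 SD, with well images judged a real hit on visual review, cut at about 60% in these data, passing the limit was not always enough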
L major viab = Leishmania major promastigote growth inhibition, primary screen; Leishmania major promastigotes, resazurin fluorescence viability; inhibition, % at 10 µM; 9% of 200,000 active; AID 1063, 2008; in the data active = inhibition above about 50%;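 also: promastigotes grown with compound for 44 hours at 28 °C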
* marks the source's active call; other numbers are inactive results; i = inactive; u = inconclusive; x = no result shown; + = active, no number. Only some compounds are listed: those with a hit (about 11% of all), similar ones and a draw of the others.

SMILES	Autophagy mod	Ins promoter up	WT yeast gro inh	Insulin prom inh	L major viab
S=C(c1cn(CCOc2ccccc2)c2ccccc12)N1CCCC1	i	-0.91	70*	17	98*
CN(C)CCNC(=O)c1ccc(COc2ccc(Cl)cc2Cl)cc1	i	-0.68	4	3	99*
CCN(CC)C(=S)Nc1ccc2nc3n(c(=O)c2c1)CCCCC3	i	1.4	7	33	1
O=C(CSCc1nc2ccccc2[nH]1)Nc1ccc2ccccc2c1	i	-0.91	2	-79	13
CCOC(=O)c1nc(C)sc1-c1ccnn1S(=O)(=O)c1ccc(C)cc1	x	0.34	x	x	x
CCc1ccccc1S(=O)(=O)Cc1ccc(C(=O)NCc2cccs2)o1	i	0.41	-12	-82	2
Cc1c(NC(=O)/C=C/c2ccc(S(=O)(=O)N3CCOCC3)cc2)c(=O)n(-c2ccccc2)n1C	i	0.33	-9	-40	-6
Cc1cc(C)cc(C(=O)OCC(=O)Nc2cccc(S(=O)(=O)NC3=NCCCCC3)c2)c1	i	0.13	-13	-47	52*
C=CCOc1ccc(/C(O)=C2\C(=O)C(=O)N(CCN(C)C)C2c2cccs2)cc1 (stereo unspecified)	+	0.32	3	x	-3
COc1ccccc1C(CNC(=O)c1ccc(S(=O)(=O)NCc2ccco2)cc1)N(C)C (stereo unspecified)	i	x	-10	-58	51*
Cc1cc(O)c(C(C[N+](=O)[O-])c2ccc(Cl)cc2Cl)c(=O)o1 (stereo unspecified)	i	0.7	-23	43	49
O=C(N1CCOCC1)N1CCCN(C(=O)N2CCOCC2)CC1	i	0.71	-4	-38	0
O=C1OC(c2cccc([N+](=O)[O-])c2)C2(CCCC2)C(=O)C12CCCCC2 (stereo unspecified)	i	0.1	51	16	5
COC(=O)CCC(=O)NNC(=O)c1cccc(Br)c1	i	0.51	-2	-8	41
COc1ccc(Cl)cc1C(=O)NC(C)C	i	-0.12	15	x	-8
O=C1CN(C(=O)/C=C/c2ccco2)c2ccccc2N1	i	-0.77	-19	x	-2
CCCS(=O)(=O)N1CCC(C(=O)N2CCOCC2)CC1	i	4*	9	x	0
Cc1ccc(C)c(N2CCN(C(=O)c3csc4ccccc34)CC2)c1	i	0.4	74*	x	14
CCOC(=O)c1ccc(NC(=O)Nc2ccc(OC)c(OC)c2)cc1	i	0.42	5	67	58*
CC12CS(=O)(=O)CC1SC(=S)N2Cc1ccccc1 (stereo unspecified)	i	-0.68	-10	31	-2
Cc1ccc(SCCNC(=S)Nc2ccc(C)cc2C)cc1	i	-0.5	69*	-41	9
O=c1[nH]c(NCCO)nc2c1C1(CCCCC1)Cc1ccccc1-2	i	0.06	x	-388	8
O=C(Nc1ccccc1)Nc1ccccc1C(=O)NCCCN1CCOCC1	x	-0.47	x	x	x
COCCN1C(=O)C(CC(=O)Nc2ccc(C(=O)O)cc2)SC1=Nc1ccccc1 (stereo unspecified)	i	0.54	5	-23	-5
CCOCCCNC(=S)N1CCC(NC(=O)c2ccco2)CC1	i	x	-4	-28	-4
SMILES	Autophagy mod	Ins promoter up	WT yeast gro inh	Insulin prom inh	L major viab
CC1CC(C)(C)NC(=S)N1CC(=O)N1CCN(Cc2ccccc2)CC1 (stereo unspecified)	i	0.09	9	x	-3
COc1ccc(C)cc1NC(=O)C(OC(=O)CNC(=O)c1cc(C)cc(C)c1)c1ccccc1 (stereo unspecified)	i	0.05	11	x	-3
COc1cc2nc(C3CC3)n(NC(=O)c3ccc(Cl)cc3)c(=O)c2cc1OC	i	-0.18	17	18	-15
COc1ccccc1NS(=O)(=O)c1cccc(NC(=O)Nc2ccccc2)c1	i	x	-3	0	99*
CCc1cc2c(=O)c(-c3cnn(-c4ccccc4)c3)c(C)oc2cc1OCC(=O)Nc1cccc(C)c1	i	-0.43	7	-11	66*
Cc1ccc(S(=O)(=O)N2CCOCC2)cc1C(=O)N1c2ccccc2Sc2ccccc21	i	-0.58	-6	-67	99*
CCOC(=O)N1CCC(N2CCCC(C(=O)c3cc(F)ccc3OC)C2)CC1 (stereo unspecified)	i	0.69	-8	x	82*
COC(=O)c1ccc(NC(=O)C(=O)N2CCN(C(=S)Nc3cccc(OC)c3)CC2)cc1	i	0.92	8	-11	72*
O=C(/C=C/c1ccccc1[N+](=O)[O-])Nc1cccnc1	i	0.11	13	x	2
CCOC(=O)N1CCN(C(=O)CN(c2cc(Cl)ccc2OC)S(=O)(=O)c2ccccc2)CC1	i	-0.41	-9	-27	-1
COc1ccc(-n2cnc3c(cnn3CCC#N)c2=N)cc1	i	0.01	1	0	0
O=C(c1cc2sccc2n1Cc1ccc(F)cc1)N1CCN(c2nc3ccccc3s2)CC1	i	u	14	44	84*
CCc1nc(SCC(=O)c2cccc([N+](=O)[O-])c2)n[nH]1	i	0.25	-16	11	61*
Cc1cc(C)cc(C(=O)N2CCN(c3ccccn3)CC2)c1	i	0.68	-6	x	-4
O=C(COc1cccnc1[N+](=O)[O-])NCCc1ccccc1	i	-0.1	-4	-35	-6
O=C(Nc1ccccc1F)Nc1ccccc1Br	i	x	-14	-20	1
C=CCn1c(COc2ccc(Cl)cc2)nnc1SCc1ccc(C#N)cc1	i	0.71	8	17	58*
CCOc1ccc(CCNC(=O)COC(=O)c2cc(OC)cc(OC)c2)cc1OCC	i	-1.1	-8	x	1
CCCC12CN3CCN(CC(C3)/C1=N\NC(=O)c1ccc(C(C)(C)C)cc1)C2	i	0.12	98*	37	-5
COc1ccccc1Nc1ncnc2nc[nH]c12	i	x	70*	x	-2
c1ccc2c(c1)oc1c(NCCCn3ccnc3)ncnc12	+	-0.31	0	21	94*
COc1ccccc1Oc1nc([N+](=O)[O-])nn1CC(N)=O	i	-0.62	10	3	-5
N#Cc1ccsc1NC(=O)CN1CCCCCC1	i	-0.25	-4	27	59*
Cc1[nH]c2ccccc2c1Cc1nnc(SCC(N)=O)o1	i	4.8*	1	-110	-3
Cc1ccc(C(C(=O)NC2CCCCC2)N(C(=O)Cc2c[nH]c3ccccc23)c2ccccc2C)o1 (stereo unspecified)	i	-0.16	-1	-97	15
N#C/C(C(N)=O)=c1/ccc2c(c1)N1C3=C(CCCC3)CC3CCCCC31N=2 (stereo unspecified)	i	-0.37	30	x	74*
COc1ccc(S(=O)(=O)N2c3cc(Cl)ccc3Oc3nc4ccccc4nc32)cc1	+	-0.85	14	-286	10
